# ALOX12 inh: inhibitors of human 12S-lipoxygenase ALOX12; P18054; purified 12hLO, xylenol orange hydroperoxide absorbance; Potency, µM (top dose mostly 108 µM), inactives show at the top dose activity change, negative = inhibition, hits mostly inhibitors; actives 1.1% (n = 580,000); AID 1671190; also: potency is read from the fitted curve at half-maximal effect
# Target sequence (P18054 whole entry, looked up): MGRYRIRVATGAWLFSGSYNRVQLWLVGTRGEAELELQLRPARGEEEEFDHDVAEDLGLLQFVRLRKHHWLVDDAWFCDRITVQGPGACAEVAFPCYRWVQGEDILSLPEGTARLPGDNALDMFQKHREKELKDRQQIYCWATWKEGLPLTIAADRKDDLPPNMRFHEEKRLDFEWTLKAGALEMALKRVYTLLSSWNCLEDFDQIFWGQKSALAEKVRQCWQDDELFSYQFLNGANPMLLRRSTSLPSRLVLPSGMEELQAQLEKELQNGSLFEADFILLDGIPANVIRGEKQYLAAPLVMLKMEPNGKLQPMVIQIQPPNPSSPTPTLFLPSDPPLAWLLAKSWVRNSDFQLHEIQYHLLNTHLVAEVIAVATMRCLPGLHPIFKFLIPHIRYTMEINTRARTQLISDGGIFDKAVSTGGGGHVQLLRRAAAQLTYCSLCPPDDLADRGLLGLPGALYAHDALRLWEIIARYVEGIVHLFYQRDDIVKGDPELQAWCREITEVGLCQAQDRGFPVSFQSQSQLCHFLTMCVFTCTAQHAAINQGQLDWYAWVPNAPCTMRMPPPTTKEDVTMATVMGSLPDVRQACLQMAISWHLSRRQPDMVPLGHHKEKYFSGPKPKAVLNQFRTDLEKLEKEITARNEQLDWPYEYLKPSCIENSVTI
#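 Purified human 12hLO at 150 nM in 25 mM Hepes, 0.01% Triton X-100, pH 7.0, preincubated 15 min at room temperature with compound. Reaction started with 40 uM arachidonic acid, 30 min at room temperature. Hydroperoxide measured by Fe-xylenol orange, 573/405 nm absorbance ratio.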
# TDP1 cell noCPT: qHTS for Inhibitors of human tyrosyl-DNA phosphodiesterase 1 (TDP1): qHTS in cells in absence of CPT | AID 686978, 2013 | DT40 Tdp1-/- hTDP1 cells, no CPT, ATP luminescence, 48 h | Potency, µM (doses to about 46.2 µM), for inactives: at the highest dose activity change, negative = growth inhibition, hits mostly inhibitors | actives 15% (n = 420,000); also: potency is read from the fitted curve at half-maximal effect; nearly all actives have a fitted effect of over 55% in size
#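 Stably hTDP1-transfected Tdp1-null chicken DT40 cells were treated with library compounds minus camptothecin and grown for at least 48 hr at 37 °C, after which cellular ATP was quantified by luminescence.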
# IL-1B inflam inh: blocks inflammasome-driven IL-1 beta release | activity change, % at 57.5 µM | AID 743279 | THP-1 LPS/ATP IL-1B secretion, AlphaLISA, 16 h; hits give low values | actives 4.7% (n = 360,000); in the data active = activity change below about -50%; inconclusive = mostly about -30% to -49%
#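 THP-1 cells pretreated 1 hr with compounds (up to 57.5 uM final), then stimulated with LPS (250 ng/mL final) plus ATP (1.25 mM final); secreted IL-1B measured by AlphaLISA after 16 hr, decreased signal indicating inhibition.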
# HT1080 IDH1KD tx: kills HT-1080 cells with IDH1 knockdown. Potency, µM (titrated, usually from 46.1 µM), without a hit: top-dose activity, negative = toxicity, usual class: cytotoxic. HT-1080 IDH1 knockdown viability, ATP luminescence, 48 h. actives 2% (n = 360,000);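 also: potency is read from the fitted curve at half-maximal effect; 0% = DMSO wells and -100% = cell-free medium wells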
#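 Using the IDH1-knockdown HT-1080 line run in the same batch and compound series as the NT line, viability after 48 h at 37 °C was determined by CellTiter-Glo luminescence and expressed as % activity.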
# HT1080-NT tox: kills 2HG-producing HT-1080-NT fibrosarcoma cells | HT-1080-NT fibrosarcoma viability, CellTiter-Glo ATP luminescence, 48 h | Potency, µM (titrated, usually from 46.1 µM), for the others: at the highest dose activity, negative = less viability, most hits filed as cytotoxic | actives 1.6% (n = 360,000) | AID 686970;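 also: NT is the 2HG producing partner of a matched IDH1 knockdown line; potency is read from the fitted curve at half-maximal effect; 0% = DMSO-treated cells and -100% = media-only wells without cells; nearly all actives have a fitted effect of over 55% in size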
#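 Compounds were tested in concentration-response format on HT-1080-NT cells for 48 hours at 37 degrees C. Cell viability came from CellTiter-Glo luminescence; curves were classified by r2, response magnitude and activity.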
# TDP1 cell CPT: growth inhibition of DT40 Tdp1-/-;hTDP1 cells with camptothecin (screen for TDP1 inhibitors); AID 686979; Potency, µM (highest dose often 46.2 µM), for inactives: at the top dose activity change, negative = growth inhibition, hits mostly inhibitors; actives 12% (n = 420,000); chicken DT40 Tdp1-/-;hTDP1 cells + 20 nM CPT, ATP luminescence, 48 h; also: potency is read from the fitted curve at half-maximal effect; nearly all actives have a fitted effect of over 55% in size
#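 Chicken DT40 Tdp1-/- cells complemented with human TDP1, 400 cells/well, exposed to compounds plus 20 nM camptothecin for at least 48 h at 37 C; viability read as ATP content by CellTiter-Glo luminescence.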
# * = called active by the depositor; i = inactive; ? = inconclusive; . = not tested or not shown; [ ] = remark or other dose. Shown is part of a subset that was picked to be rich in hits. Unless noted, calls follow the shape of the dose curve; as a rule, active = well fitted curve in the direction sought with a large enough effect; inconclusive = small, poorly fitted or top-dose-only effect, or another doubt; inactive = no such curve, though single readings can be large; an effect the other way counts as inactive or inconclusive. Unless noted, % is scaled to controls: 0 for no effect and ±100 for the full control effect.
SMILES,ALOX12 inh,TDP1 cell noCPT,IL-1B inflam inh,HT1080 IDH1KD tx,HT1080-NT tox,TDP1 cell CPT
CCN1C(=O)c2ccccc2Sc2ccc(C(=O)NCCCN(CC(C)C)CC(C)C)cc21,0.0%,16.4µM*,-64.5*,8.9%,-9.3%,14.6µM*
Cc1cc(Cl)c(OCCOCCN2CCN(C)CC2)c(Br)c1,?,?,-13.1,5.6%,0.3%,?
Cc1ccc(-c2csc(N)c2C#N)c(C)c1,22.4µM*,.,.,.,.,.
CCN1C(=O)/C(=C/c2ccc(C)s2)SC1=Nc1ccc(OC)cc1,0.0%,9.2µM*,-14.9,?,-13.4%,9.2µM*
O=S(=O)(Nc1nc2ccccc2nc1Nc1cccc(F)c1)c1ccccc1,-27.7%,.,.,.,.,.
CCn1c(C(=O)NCc2ccccc2Br)cc2oc3ccccc3c21,-10.0%,-93.3%,.,?,-18.2%,20.6µM*
COc1ccccc1N(CC(=O)NCCSCc1ccco1)S(=O)(=O)c1ccccc1,-2.5%,16.4µM*,0.4,1.3%,20.7%,18.4µM*
CCc1c(Cc2ccccc2)ncn1CCc1ccccc1OC,-11.9%,.,.,.,.,.
Cc1cc(Br)cn2c(Cc3ccccc3)c(-c3ccc(Cl)cc3)nc12,0.0%,-20.1%,68.8,7.3%,14.9%,-2.4%
Cc1ccc2cccc(OCCNC(=O)C3NCCc4[nH]cnc43)c2n1 (stereo not drawn),94.4%,.,.,.,.,.
OCC1OC(n2cnc3c(NCc4ccco4)ncnc32)C(O)C1O (stereo not drawn),-8.6%,2.06µM*,?,11.6µM*,11.6µM*,2.31µM*
NC1(C#Cc2ccc3oc(=O)c(-n4cc(C5(O)CCCCC5)nn4)cc3c2)CCCCC1,?,-17.0%,-13.9,-6.3%,0.0%,-1.3%
Cc1ccc(Cl)cc1N1CCN(C(=O)c2ccc(CS(=O)c3ccccc3)o2)CC1 (stereo not drawn),?,5.17µM*,.,.,.,2.59µM*
COc1ccc(C(=O)c2nc3c(n2O)CCCCC3)cc1,?,-7.6%,-3.1,13.6%,16.3%,-10.9%
CN(C(=O)CSc1nnc(-c2ccc(F)cc2)c2ccccc12)C1CCS(=O)(=O)C1 (stereo not drawn),-0.9%,-20.9%,-90.7*,?,-17.2%,0.2%
Cc1cc(C)cc(NC(=O)C(=O)NCC2CCCN2S(=O)(=O)c2cccs2)c1 (stereo not drawn),11.6%,10.3µM*,-4.9,-6.1%,0.7%,7.31µM*
CCn1c(C(=O)NCc2cccc(Br)c2)cc2oc3ccccc3c21,-27.2%,14.6µM*,.,.,.,?
O=C1NC(c2ccccc2)=CC(c2ccccc2O)N1 (stereo not drawn),-16.0%,-3.4%,17.0,4.8%,19.1%,-13.0%
CCN(CC)S(=O)(=O)c1cccc(C(=O)Nc2cc3oc4ccccc4c3cc2OC)c1,-16.9%,18.4µM*,12.6,5.9%,2.0%,16.4µM*
COc1ccc(NC(=O)C2=C(C)Nc3c(C(=O)Nc4ccc(C)cc4)cnn3C2c2cccc(Cl)c2)cc1 (stereo not drawn),?,-26.7%,.,.,.,?
O=C(NCc1cccc(Cl)c1)c1ccc2c(Cl)c3c(nc2c1)CCCC3,-19.2%,14.6µM*,.,.,.,?
N/C(=C\C(=O)/C=C/c1ccccc1)C(Cl)(Cl)Cl,-46.5%,.,.,.,.,.
CS(=O)(=O)CC[C@H](NC(=O)C1=C[C@@H](NC(=O)CCN)[C@@H](O)[C@H](O)C1)C(N)=O,12.2%[176 µM],.,.,.,.,.
N#Cc1ccc(OCCSc2ccc3c(c2)OCCO3)cc1,-23.6%,.,.,.,.,.
Cc1ccc(-c2csc3ncnc(-n4nnc5ccccc54)c23)cc1C,-10.5%,?,0.0,3.1%,-2.5%,20.6µM*
O=C(c1cccc(S(=O)(=O)N2CCc3ccccc32)c1)N1CCc2ccccc2C1,46.3%,?,?,-22.7%,-22.6%,?
Clc1cccc(Nc2ncnc3c2nc2n3CCCCC2)c1,-25.8%,9.2µM*,.,.,.,8.2µM*

# From PubChem
